# In all, about 2,900 compounds were measured (“NF-kB SEAP reporter activity, fold change vs agonist alone”: median about 0.99, highest 2% from about 2.6 on). This is one part of a sample in which the highest values are shown more often than they occur.
# Experiments:
# RAW-Dual [1] = assay: NF-kB SEAP reporter activity, fold change vs agonist alone; higher = enhanced NF-kB activity
# Outline: (§1)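 After 50 nL of library stock was delivered by pin tool to RAW-Dual macrophages (50,000 cells/well, DMEM, 384-well plates), a PRR agonist was added 1 h later and the plates were kept at 37 °C, 5% CO2. Twenty hours later, IRF was read from supernatant by QuantiLuc luminescence and NF-κB by QuantiBlue absorbance at 620 nm. Reporter activity is stated as fold change over agonist-alone wells. Wells with IncuCyte confluency under 70% of agonist controls in both mask sets were counted as cytotoxic.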
# RAW-Dual [2] = assay: NF-kB SEAP reporter activity, fold change vs agonist alone; cytotoxicity flag (confluency mask): not cytotoxic; higher = enhanced NF-kB activity
# Outline: as §1
# RAW-Dual [3] = assay: NF-kB SEAP reporter activity, fold change vs agonist alone; cytotoxicity flag (confluency mask): cytotoxic (confluency <70% of control); higher = enhanced NF-kB activity
# Outline: as §1
# [4] = library stock concentration (final ~1000-fold dilution): 10 mM, cytotoxicity flag (confluency mask): not cytotoxic, agonist: Imiquimod (TLR7) […]
# [5] = library stock concentration (final ~1000-fold dilution): 10 mM, cytotoxicity flag (confluency mask): not cytotoxic, agonist: MPLA (TLR4) […]
# [6] = agonist: ODN 1826 (TLR9) 0.5 ug/mL
# [7] = agonist: Pam2CSK4 (TLR2/6) 0.1 ug/mL
# [8] = agonist: Pam3CSK4 (TLR2/1) 0.1 ug/mL
# [9] = library stock concentration (final ~1000-fold dilution): 10 mM, cytotoxicity flag (confluency mask): cytotoxic (confluency <70% of control), agonist: Imiquimod (TLR7) […]
# [10] = library stock concentration (final ~1000-fold dilution): 10 mM, cytotoxicity flag (confluency mask): cytotoxic (confluency <70% of control), agonist: MPLA (TLR4) […]
# [11] = library stock concentration (final ~1000-fold dilution): 10 mM water, cytotoxicity flag (confluency mask): not cytotoxic, agonist: Imiquimod (TLR7) […]
# [12] = library stock concentration (final ~1000-fold dilution): 10 mM water, cytotoxicity flag (confluency mask): not cytotoxic, agonist: MPLA (TLR4) […]
compound,measurement,setting,value
COc1ccccc1N1CCN(CCCNc2cc(=O)n(C)c(=O)n2C)CC1.Cl,NF-kB SEAP reporter activity,RAW-Dual [1]; [4],1.18
same,NF-kB SEAP reporter activity,RAW-Dual [1]; [5],0.935
COc1ccccc1S(=O)(=O)Nc1ccc2c(c1)CN(C)C(=O)N2,NF-kB SEAP reporter activity,RAW-Dual [1]; [4],2.14
same,NF-kB SEAP reporter activity,RAW-Dual [1]; [5],2.51
CN1C(=N)NC(C)(c2cc(NC(=O)c3ccc(F)cn3)ccc2F)CS1(=O)=O (stereo unspecified) (library stock concentration (final ~1000-fold dilution): 10 mM),NF-kB SEAP reporter activity,RAW-Dual [2]; agonist: LPS (TLR4) 0.1 ug/mL,0.906
same,NF-kB SEAP reporter activity,RAW-Dual [2]; [6],0.673
same,NF-kB SEAP reporter activity,RAW-Dual [2]; [7],0.747
same,NF-kB SEAP reporter activity,RAW-Dual [2]; [8],0.657
CN1C(=N)NC(C)(c2cc(NC(=O)c3ccc(F)cn3)ccc2F)CS1(=O)=O (stereo unspecified),NF-kB SEAP reporter activity,RAW-Dual [1]; [4],0.847
same,NF-kB SEAP reporter activity,RAW-Dual [1]; [5],0.931
O=C(O)CN1C(=O)c2cccc3cccc(c23)C1=O (library stock concentration (final ~1000-fold dilution): 10 mM),NF-kB SEAP reporter activity,RAW-Dual [2]; agonist: LPS (TLR4) 0.1 ug/mL,0.89
same,NF-kB SEAP reporter activity,RAW-Dual [2]; [6],0.942
same,NF-kB SEAP reporter activity,RAW-Dual [2]; [7],1.03
same,NF-kB SEAP reporter activity,RAW-Dual [2]; [8],1.06
O=C(CCCCCN1C(=O)c2cccc3cccc(c23)C1=O)NO,NF-kB SEAP reporter activity,RAW-Dual [1]; [9],1.51
same,NF-kB SEAP reporter activity,RAW-Dual [1]; [10],2.33
COc1ccc(-n2c(SCCCN3C(=O)c4cccc5cccc(c45)C3=O)nnc2-c2ccncc2)cc1,NF-kB SEAP reporter activity,RAW-Dual [1]; [4],1.08
same,NF-kB SEAP reporter activity,RAW-Dual [1]; [5],1.32
COc1ccc(-n2c(SCCCN3C(=O)c4cccc5cccc(c45)C3=O)nnc2-c2ccncc2)cc1 (library stock concentration (final ~1000-fold dilution): 10 mM),NF-kB SEAP reporter activity,RAW-Dual [2]; agonist: LPS (TLR4) 0.1 ug/mL,2.06
same,NF-kB SEAP reporter activity,RAW-Dual [2]; [6],1.17
same,NF-kB SEAP reporter activity,RAW-Dual [2]; [7],1.3
same,NF-kB SEAP reporter activity,RAW-Dual [2]; [8],2.18
O=C(CCCCCN1C(=O)c2cccc3cccc(c23)C1=O)NO (library stock concentration (final ~1000-fold dilution): 10 mM),NF-kB SEAP reporter activity,RAW-Dual [3]; agonist: LPS (TLR4) 0.1 ug/mL,3.67
same,NF-kB SEAP reporter activity,RAW-Dual [3]; [6],2.57
same,NF-kB SEAP reporter activity,RAW-Dual [3]; [7],1.28
same,NF-kB SEAP reporter activity,RAW-Dual [3]; [8],2.06
O=C(O)CN1C(=O)c2cccc3cccc(c23)C1=O,NF-kB SEAP reporter activity,RAW-Dual [1]; [4],0.931
same,NF-kB SEAP reporter activity,RAW-Dual [1]; [5],1.03
CCCCCOc1ccc(-c2cc(-c3ccc(C(=O)NC4CC(O)C(O)NC(=O)C5C(O)C(C)CN5C(=O)C(C(O)CC(N)=O)NC(=O)C(C(O)C(O)c5ccc(O)c(OS(=O)(=O)O)c5)NC(=O)C5CC(O)CN5C(=O)C(C(C)O)NC4=O)cc3)no2)cc1 (stereo unspecified),NF-kB SEAP reporter activity,RAW-Dual [1]; [11],0.949
same,NF-kB SEAP reporter activity,RAW-Dual [1]; [12],1.14
CCC(C)CC(C)CCCCCCCCC(=O)NC1CC(O)C(NCCN)NC(=O)C2C(O)CCN2C(=O)C(C(O)CCN)NC(=O)C(C(O)C(O)c2ccc(O)cc2)NC(=O)C2CC(O)CN2C(=O)C(C(C)O)NC1=O (stereo unspecified) (library stock concentration (final ~1000-fold dilution): 10 mM water),NF-kB SEAP reporter activity,RAW-Dual [2]; agonist: LPS (TLR4) 0.1 ug/mL,1.29
same,NF-kB SEAP reporter activity,RAW-Dual [2]; [6],1.08
same,NF-kB SEAP reporter activity,RAW-Dual [2]; [7],1.09
same,NF-kB SEAP reporter activity,RAW-Dual [2]; [8],0.968
CCCCCOc1ccc(-c2ccc(-c3ccc(C(=O)NC4CC(O)C(O)NC(=O)C5C(O)C(C)CN5C(=O)C(C(C)O)NC(=O)C(C(O)C(O)c5ccc(O)cc5)NC(=O)C5CC(O)CN5C(=O)C(C(C)O)NC4=O)cc3)cc2)cc1 (stereo unspecified) (library stock concentration (final ~1000-fold dilution): 10 mM),NF-kB SEAP reporter activity,RAW-Dual [3]; agonist: LPS (TLR4) 0.1 ug/mL,3.72
same,NF-kB SEAP reporter activity,RAW-Dual [3]; [6],0.545
same,NF-kB SEAP reporter activity,RAW-Dual [3]; [7],1.28
same,NF-kB SEAP reporter activity,RAW-Dual [3]; [8],1.42
CCC(C)CC(C)CCCCCCCCC(=O)NC1CC(O)C(NCCN)NC(=O)C2C(O)CCN2C(=O)C(C(O)CCN)NC(=O)C(C(O)C(O)c2ccc(O)cc2)NC(=O)C2CC(O)CN2C(=O)C(C(C)O)NC1=O (stereo unspecified),NF-kB SEAP reporter activity,RAW-Dual [1]; [11],0.901
same,NF-kB SEAP reporter activity,RAW-Dual [1]; [12],0.866
CCCCCOc1ccc(-c2ccc(-c3ccc(C(=O)NC4CC(O)C(O)NC(=O)C5C(O)C(C)CN5C(=O)C(C(C)O)NC(=O)C(C(O)C(O)c5ccc(O)cc5)NC(=O)C5CC(O)CN5C(=O)C(C(C)O)NC4=O)cc3)cc2)cc1 (stereo unspecified),NF-kB SEAP reporter activity,RAW-Dual [1]; [9],1.67
same,NF-kB SEAP reporter activity,RAW-Dual [1]; [10],2.43
CCCCCOc1ccc(-c2cc(-c3ccc(C(=O)NC4CC(O)C(O)NC(=O)C5C(O)C(C)CN5C(=O)C(C(O)CC(N)=O)NC(=O)C(C(O)C(O)c5ccc(O)c(OS(=O)(=O)O)c5)NC(=O)C5CC(O)CN5C(=O)C(C(C)O)NC4=O)cc3)no2)cc1 (stereo unspecified) (library stock concentration (final ~1000-fold dilution): 10 mM water),NF-kB SEAP reporter activity,RAW-Dual [2]; agonist: LPS (TLR4) 0.1 ug/mL,1.2
same,NF-kB SEAP reporter activity,RAW-Dual [2]; [6],1.05
same,NF-kB SEAP reporter activity,RAW-Dual [2]; [7],0.968
same,NF-kB SEAP reporter activity,RAW-Dual [2]; [8],1.09
Cn1ncc(Cl)c1-c1cc(C(=O)NC(CN)Cc2ccc(F)c(F)c2)oc1Cl (stereo unspecified) (library stock concentration (final ~1000-fold dilution): 10 mM),NF-kB SEAP reporter activity,RAW-Dual [2]; agonist: LPS (TLR4) 0.1 ug/mL,1.03
same,NF-kB SEAP reporter activity,RAW-Dual [2]; [6],2.35
same,NF-kB SEAP reporter activity,RAW-Dual [2]; [7],1.07
same,NF-kB SEAP reporter activity,RAW-Dual [2]; [8],1.44
Cn1ncc(Cl)c1-c1cc(C(=O)NC(CN)Cc2ccc(F)c(F)c2)oc1Cl (stereo unspecified),NF-kB SEAP reporter activity,RAW-Dual [1]; [4],1.61
same,NF-kB SEAP reporter activity,RAW-Dual [1]; [5],1.61
CCOC(=O)C(CCc1ccccc1)NC(C)C(=O)N1Cc2ccccc2CC1C(=O)O.Cl (stereo unspecified) (library stock concentration (final ~1000-fold dilution): 10 mM),NF-kB SEAP reporter activity,RAW-Dual [2]; agonist: LPS (TLR4) 0.1 ug/mL,0.94
same,NF-kB SEAP reporter activity,RAW-Dual [2]; [6],1.07
same,NF-kB SEAP reporter activity,RAW-Dual [2]; [7],1.26
same,NF-kB SEAP reporter activity,RAW-Dual [2]; [8],1.05
CCOC(=O)C(CCc1ccccc1)NC(C)C(=O)N1Cc2ccccc2CC1C(=O)O.Cl (stereo unspecified),NF-kB SEAP reporter activity,RAW-Dual [1]; [4],1.02
same,NF-kB SEAP reporter activity,RAW-Dual [1]; [5],1.03
CC(Nc1ncnc(N)c1C#N)c1cc2cccc(-c3ccc(=O)n(C)c3)c2c(=O)n1C(C)C (stereo unspecified) (library stock concentration (final ~1000-fold dilution): 10 mM),NF-kB SEAP reporter activity,RAW-Dual [2]; agonist: LPS (TLR4) 0.1 ug/mL,4.83
same,NF-kB SEAP reporter activity,RAW-Dual [2]; [6],0.722
same,NF-kB SEAP reporter activity,RAW-Dual [2]; [7],1.22
same,NF-kB SEAP reporter activity,RAW-Dual [2]; [8],3.02
CC(Nc1ncnc2[nH]cnc12)c1cc2cccc(Cl)c2c(=O)n1-c1ccccc1 (stereo unspecified) (library stock concentration (final ~1000-fold dilution): 10 mM),NF-kB SEAP reporter activity,RAW-Dual [2]; agonist: LPS (TLR4) 0.1 ug/mL,0.744
same,NF-kB SEAP reporter activity,RAW-Dual [2]; [6],0.653
same,NF-kB SEAP reporter activity,RAW-Dual [2]; [7],0.665
same,NF-kB SEAP reporter activity,RAW-Dual [2]; [8],0.549
CC(Nc1ncnc2[nH]cnc12)c1cc2cccc(Cl)c2c(=O)n1-c1ccccc1 (stereo unspecified),NF-kB SEAP reporter activity,RAW-Dual [1]; [4],0.473
same,NF-kB SEAP reporter activity,RAW-Dual [1]; [5],0.709
CC(NC(=O)c1c(N)nn2cccnc12)c1cc2cccc(C#Cc3cnn(C)c3)c2c(=O)n1-c1ccccc1 (stereo unspecified) (library stock concentration (final ~1000-fold dilution): 10 mM),NF-kB SEAP reporter activity,RAW-Dual [2]; agonist: LPS (TLR4) 0.1 ug/mL,2.34
same,NF-kB SEAP reporter activity,RAW-Dual [2]; [6],1.3
same,NF-kB SEAP reporter activity,RAW-Dual [2]; [7],0.628
same,NF-kB SEAP reporter activity,RAW-Dual [2]; [8],0.931
CC(NC(=O)c1c(N)nn2cccnc12)c1cc2cccc(C#Cc3cnn(C)c3)c2c(=O)n1-c1ccccc1 (stereo unspecified),NF-kB SEAP reporter activity,RAW-Dual [1]; [4],1.18
same,NF-kB SEAP reporter activity,RAW-Dual [1]; [5],1.44
CC(Nc1ncnc(N)c1C#N)c1cc2cccc(-c3ccc(=O)n(C)c3)c2c(=O)n1C(C)C (stereo unspecified),NF-kB SEAP reporter activity,RAW-Dual [1]; [4],1.22
same,NF-kB SEAP reporter activity,RAW-Dual [1]; [5],2.8

# From the supplement of paper PMC10037445
